# Compounds without any hit were thinned out: in the full panel of roughly 83,000, 20% have a hit.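 Method: cells in 96-well plates; compound added at one concentration; 48 h incubation; percent growth measured; values under 10 scored active.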 Values without a mark were called inactive. Activity calls are given as the source filed them.
# Legend:
# Experiment in all cases: NCI-60 one-dose screen, 48 h (100 = growth as untreated, 0 = no growth, -100 = all killed)
# Details in all cases: 10 µM unless noted
# SK-MEL-2 melanoma = tested on: SK-MEL-2 melanoma
# EKVX NSCLC = tested on: EKVX NSCLC
# SN12C renal = tested on: SN12C renal
# UO-31 renal = tested on: UO-31 renal
# TK-10 renal = tested on: TK-10 renal
# ACHN renal = tested on: ACHN renal
# CAKI-1 renal = tested on: CAKI-1 renal
# A498 renal = tested on: A498 renal
# CCRF-CEM leukemia = tested on: CCRF-CEM leukemia
# MOLT-4 leukemia = tested on: MOLT-4 leukemia
Structure (SMILES),growth (SK-MEL-2 melanoma),growth (EKVX NSCLC),growth (SN12C renal),growth (UO-31 renal),growth (TK-10 renal),growth (ACHN renal),growth (CAKI-1 renal),growth (A498 renal),growth (CCRF-CEM leukemia),growth (MOLT-4 leukemia)
CCOc1cc(C2C(Cl)C(=O)N2n2cnnc2)ccc1O (stereo not given),100%,109%,98.6%,86%,99.1%,96.7%,85.3%,101%,93.6%,100%
O=C1c2cccc3c(-c4ccc(-c5nc6c7ccccc7c7ccccc7c6[nH]5)cc4)ccc(c23)C(=O)N1CCN1CCNCC1,105%,97%,93.4%,94.2%,104%,71.7%,91.4%,107%,37.5%,53.4%
COc1ccc(/C(C)=C(\c2ccc(Cl)cc2)c2ccc(OCCCN(C)C)cc2)cc1F,97.2%,85.4%,76%,54.2%,78.6%,76.7%,57.3%,80.1%,48.2%,43.1%
Nc1c(-c2nc3ccc(Br)cc3c(=O)[nH]2)nnn1-c1ccccc1,94.6%,101%,95.5%,106%,84.3%,71.6%,103%,87.4%,93.3%,85.1%
COc1ccc(OC)c(/C=C2\COc3ccc(O)cc3C2=O)c1,100%,103%,84.1%,86.6%,97%,78.9%,95.7%,100%,5.83% (active),64.9%
C[C@H]1[C@H](C)CC[C@]2(C(=O)N3CCN(C)CC3)CC[C@]3(C)C(=CC[C@@H]4[C@@]5(C)C/C(=C/c6cccnc6)C(=O)C(C)(C)[C@@H]5CC[C@]43C)[C@H]12,-82.6% (active),-81.5% (active),-95.3% (active),-92.5% (active),-97.4% (active),-94.4% (active),-42.5% (active),-83.2% (active),-51.7% (active),-51.9% (active)
CS(=O)(=O)c1ccc(-c2nc3cc(Cl)ccc3n2CC(=O)NO)cc1,88.2%,99.4%,95%,82.4%,112%,93.7%,93.6%,101%,93.8%,94.2%
CCCCC1COc2cccc3c(SCC(=O)N(C)c4cccc(Cl)c4)cc[n+]1c23 (stereo not given),105%,113%,94.4%,90.7%,110%,101%,102%,106%,105%,109%
C[C@H]1[C@H]2C3=CC[C@@H]4[C@@]5(C)C/C(=C/c6ccncc6)C(=O)C(C)(C)[C@@H]5CC[C@@]4(C)[C@]3(C)CC[C@@]2(C(=O)N2CCN(C)CC2)CC[C@@H]1C,96.3%,78.3%,78.9%,62.4%,86.1%,91%,75.1%,93.9%,64.7%,52.1%
NC(=S)c1csc(CCNC(=O)c2ccccc2)n1,115%,115%,91.8%,91%,107%,105%,91.3%,89.6%,90.3%,102%
O=C(CCc1nc(-c2cccc(Cl)c2)no1)Nc1ccccn1,105%,92.6%,94.9%,88.1%,111%,101%,89.4%,92.5%,95%,96.8%
Cc1ccc(S(=O)(=O)Nc2sccc2-c2nc(-c3ccccc3)no2)cc1,91.6%,94.2%,95.1%,70.4%,103%,89.9%,81.3%,96.3%,92.1%,98%
COc1cc(-c2ccc(N=Nc3c(O)c(C(=O)Nc4ccccc4OC)cc4ccccc34)c(OC)c2)ccc1N=Nc1c(O)c(C(=O)Nc2ccccc2OC)cc2ccccc12,101%,96.4%,98.6%,78.7%,110%,90.7%,83.8%,78%,9.35% (active),93.8%
Cc1nc2ccc(C(=O)NCc3cc(C(=O)O)c(C)o3)cc2nc1C,102%,105%,96.5%,82.8%,97.6%,99.4%,86.2%,106%,97.1%,106%
O=C(/C=C/c1ccccc1)c1ccc2ccccc2c1,98.4%,86.7%,99.7%,73.9%,44.4%,16.2%,83.9%,93.5%,23%,74.5%
Cc1nc(Nc2cccc(NC(=O)Nc3ccc(Cl)cc3)c2)c2ccccc2n1,107%,87.2%,92.9%,88.2%,104%,105%,80.4%,81.8%,82.9%,76.7%
CC1=NN(c2cccc(Cl)c2)C(=O)/C1=C\c1cn(CC(O)CN2CCCCC2)c2ccccc12 (stereo not given),73.8%,88%,66.3%,67%,71.7%,38.6%,24%,80.2%,41.9%,48.3%
CN1CCN(C2=C(Cl)C(=O)c3ccccc3C2=O)CC1,45.8%,89.3%,79.1%,75.4%,93.5%,82.9%,77%,88.6%,75.5%,79.7%
CN(C)c1ccc(/C=N/NC(=O)COc2cc(=O)n(C)c3ccccc23)cc1,111%,103%,99.5%,71.7%,119%,90.6%,83.7%,104%,106%,104%
COc1cc(C2C=C(c3cccc(NC(C)=O)c3)Nc3ncnn32)cc(OC)c1OC (stereo not given),64.9%,37.2%,32.9%,59.6%,4.84% (active),52.8%,-10.6% (active),1.13% (active),11.5%,9.75% (active)
Cc1c2c(cn1Cc1ccccc1)CCc1cn[nH]c1-2,96.4%,99.1%,98.3%,75.2%,118%,99.6%,84.1%,108%,77%,85.1%
Cc1cc(C(c2ccccc2)c2ccccc2)ccc1NS(=O)(=O)c1ccccc1,104%,83.5%,95.3%,82.3%,123%,106%,89.3%,102%,82.4%,59.7%
CSc1ccc(Cl)c(C(=O)Nc2sccc2C(N)=O)c1,92.7%,108%,93.6%,80.6%,158%,102%,112%,94.2%,94.1%,125%
c1ccc(-c2oc3ccccc3c2-c2ccccc2)cc1,92.9%,96.6%,92.2%,86.4%,110%,97.3%,69.4%,89.9%,86.1%,54.9%
Cn1ccnc1C(=O)/C=C/c1ccc(C(=O)Nc2ccc(S(F)(F)(F)(F)F)cc2)cc1,62.7%,26.3%,7.07% (active),28.5%,48.8%,42.5%,23.9%,38.4%,3.4% (active),-5.05% (active)
CC1(C)N=C(N)N=C(N)N1c1cccc(CN)c1,99.8%,83.9%,91.3%,66.8%,101%,100%,89.2%,98%,96.5%,95.1%

# — PubChem BioAssay (NCI)
